Results filed as inconclusive are left out. Values without a mark were called inactive. Activity calls are given as the source filed them. Calls come from the whole dose curve; as a rule, active = well fitted inhibition curve with a large enough effect; inconclusive = small, poorly fitted or top-dose-only effect; inactive = flat fitted curve, though single readings scatter.

Assay [1] has as its system TAB165. Nature of the assay: qHTS profiling for inhibitors of Plasmodium falciparum proliferation (AID 504749). Note: potency is the fitted concentration of half-maximal effect. Particulars: P. falciparum in erythrocytes, SYBR Green DNA, 72 h; series mostly up to 28.7 µM. Summed up:
(§1)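 Parasite proliferation within erythrocytes, 72 h exposure. Endpoint: SYBR Green I fluorescence after overnight lysis at room temperature. Controls: 0.29 uM artemisinin, DMSO.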

The test system of assay [2] is CRL-7250. Nature of the assay: Cytotoxic Profiling of Annotated Libraries Using Quantitative High-Throughput Screening (AID 1296008). For max response: % is set by controls: 0 for no effect and ±100 for the full control effect. Particulars: Five cell lines viability, CellTiter-Glo ATP luminescence, 48-72 h; stronger effect = lower value. In a few lines:
(§2)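 Compounds were pin-transferred onto cells and incubated 48 or 72 hr at 37 degree Celsius, 95% humidity. CellTiter-Glo was added, plates sat 10 min at room temperature, then ATP-coupled luminescence was imaged as the viability read-out.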

The subject of assay [3] is HEK293. The description is as above. Particulars: Five cell lines viability, CellTiter-Glo ATP luminescence, 48-72 h; stronger effect = lower value. Summed up: as §2
Assay [4] relates to HaCat. Described as above. Particulars: Five cell lines viability, CellTiter-Glo ATP luminescence, 48-72 h; stronger effect = lower value. In a few lines: as §2
In assay [5] the test system is NIH3T3. Described as above. Particulars: Five cell lines viability, CellTiter-Glo ATP luminescence, 48-72 h; stronger effect = lower value. Summed up:
as §2

In assay [6] the test system is HACAT. Nature of the assay: qHTS assay to identify novel small-molecules to repurpose for Merkel cell carcinoma treatment (AID 1296009). Particulars: MCC and control cell lines, CellTiter-Glo viability, 72 h; at 44.8 µM (top of the series) unless noted. In a few lines:
(§3)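 qHTS format: cells treated with library compounds in DMSO across 8 (NPC) or 11 (MIPE) concentrations. Readout after 72 hr at 37 degree celsius was CellTiter-Glo luminescence.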

Assay [7] relates to MCC-13. The description is as above. Particulars: MCC and control cell lines, CellTiter-Glo viability, 72 h; series mostly up to 46 µM. In a few lines:
as §3

For assay [8], the system named is MCC-26. The description is as above. Particulars: MCC and control cell lines, CellTiter-Glo viability, 72 h; series mostly up to 46 µM. Summed up: as §3
Assay [9] has as its system MKL-1. Described as above. Particulars: MCC and control cell lines, CellTiter-Glo viability, 72 h; series mostly up to 46 µM. In a few lines:
as §3

Assay [10] deals with MKL-2. The description is as above. Particulars: MCC and control cell lines, CellTiter-Glo viability, 72 h; series mostly up to 46 µM. In a few lines:
as §3

Assay [11] deals with UISO. Described as above. Particulars: MCC and control cell lines, CellTiter-Glo viability, 72 h; series mostly up to 46 µM. Summed up: as §3
The test system of assay [12] is PC26. Nature of the assay: qHTS profiling for inhibitors of Plasmodium falciparum proliferation (AID 504749). Note: potency is the fitted concentration of half-maximal effect. Particulars: P. falciparum in erythrocytes, SYBR Green DNA, 72 h; series mostly up to 28.7 µM. Summed up: as §1
Assay [13] has as its system PC49. The description is as above. Particulars: P. falciparum in erythrocytes, SYBR Green DNA, 72 h; series mostly up to 28.7 µM. Summed up:
as §1

Assay [14] has as its system SC27B. The description is as above. Particulars: P. falciparum in erythrocytes, SYBR Green DNA, 72 h; series mostly up to 28.7 µM. In a few lines:
as §1

Assay [15] deals with TAB109. The description is as above. Particulars: P. falciparum in erythrocytes, SYBR Green DNA, 72 h; series mostly up to 28.7 µM. Summed up: as §1
The subject of assay [16] is TAB113. The assay is described as above. Particulars: P. falciparum in erythrocytes, SYBR Green DNA, 72 h; series mostly up to 28.7 µM. Summed up: as §1
Assay [17] relates to W2. The assay is described as above. Particulars: P. falciparum in erythrocytes, SYBR Green DNA, 72 h; series mostly up to 28.7 µM. In a few lines:
as §1

Assay [18] relates to HEK293T. Description: qHTS assay to identify novel small-molecules to repurpose for Merkel cell carcinoma treatment (AID 1296009). Particulars: MCC and control cell lines, CellTiter-Glo viability, 72 h; at 44.8 µM (top of the series) unless noted. In a few lines: as §3
Assay [19] relates to NIH3T3. The assay is described as above. Particulars: MCC and control cell lines, CellTiter-Glo viability, 72 h; at 44.8 µM (top of the series) unless noted. Summed up: as §3
Note: nearly all actives have a fitted effect of over 60% in size.

Turning to `Nc1c2c(nc3c1CCC3)CCCC2`, in assay [1], the Potency was 11.2 µM (active). The result in [2], in assay [4], in assay [6], in assay [7], in assay [8] and in assay [9] was inactive. Moreover, the molecule was called inactive in assay [10] and in [11]. Further, the max response was -2.02% in assay [3] and 0.339% in assay [5].

Consider `OC[C@@H](O)[C@@H](O)[C@H](O)[C@H](O)CO`, for which the Potency entry in assay [12], in [13], in assay [14], in [15], in assay [16] and in [1] was “inactive” each time. Further, the Potency result in assay [17] is “inactive”. The max response was -5.84% in [2], 0.927% in [4] and -8.98% in assay [5]. Also, the molecule was classed as inactive in assay [3], in assay [18], in [7], in assay [8], in assay [9] and in assay [10]. Besides, the molecule was called inactive in assay [11].

Take `Cc1c(NC(C)C)c(=O)n(-c2ccccc2)n1C`: the Potency result in [12], in [13], in [14], in [15], in assay [16] and in assay [1] was “inactive” throughout. For the same molecule, the Potency entry in [17] is “inactive”. For the same molecule, the call in assay [2], in [4], in assay [5], in assay [6], in assay [7] and in [8] was inactive. Moreover, the call in assay [9], in assay [10], in assay [19] and in assay [11] was inactive. The max response in assay [3] was -10.6%.

`CN(C/C=C/C#CC(C)(C)C)Cc1cccc2ccccc12`: the Potency result in assay [12], in assay [13], in assay [14], in assay [15], in assay [16] and in assay [1] was “inactive” in each case. In addition, the values for the max response in [2], in assay [3] and in assay [5] were -11.8%, -4.51% and 2.57%, respectively. In addition, the molecule was called inactive in assay [4], in assay [6], in assay [7], in assay [8], in assay [9] and in assay [10]. The result in assay [11] was inactive.

Consider `C/C=C/C(=O)N(CC)c1ccccc1C`, for which the max response in assay [2] was -6.75%; in [3], 0.227%; in [4], 0.376%; in assay [5], 1.85%. In addition, the molecule was classed as inactive in [7], in assay [8], in [9], in [10] and in [11].

On to `NCc1ccc(S(N)(=O)=O)cc1`, for which the Potency entry in [13], in assay [14] and in [15] was “inactive” each time. In addition, the results for the max response in assay [2], in assay [4] and in assay [5] were -8.65%, -6.18% and 1.15%, respectively. In addition, the molecule was called inactive in assay [3], in assay [18], in assay [7], in assay [8], in assay [9] and in [10]. In addition, the call in assay [11] was inactive.

As to `Cn1c(=O)c2c(ncn2CCO)n(C)c1=O`, the Potency result in [12], in [13], in assay [14], in assay [15], in assay [16] and in [1] was “inactive” throughout. Further, the Potency result in [17] is “inactive”. In addition, the max response in [2] is -4.29%; in assay [3], -4.8%; in [5], -3.21%. The result in assay [4], in assay [6], in assay [7], in assay [8], in assay [9] and in [10] was inactive. Moreover, in assay [11], the result was inactive.

Turning to `CC(C)c1cc2c(cc1S(=O)(=O)O)[C@@]1(C)CCC[C@@](C)(C(=O)O)[C@@H]1CC2`, the Potency entry in assay [12], in assay [13], in assay [14], in assay [15], in assay [16] and in assay [1] was “inactive” each time. For the same molecule, the figures for the max response in assay [2] and in assay [3] were -2.14% and 0.927%, respectively. Further, the molecule was called inactive in assay [4], in assay [5], in [6], in [7], in assay [8] and in assay [9]. Further, the molecule was called inactive in assay [10], in assay [19] and in assay [11].

The values above are taken from PubChem BioAssay (NCATS).
